We go through 35 compounds from PubChem BioAssay.
Further: test concentration not given here.

A short description of one assay: calcein-AM signal in unstimulated myeloma cells – cell-based, calcein-AM fluorescence, 48 h, PK04 Diversity Set, profiling panel (AID 1166).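 Further: cells grown under basal conditions without added stimulus.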 The conditions noted are these: RPMI8226 myeloma viability, higher = more signal.
As to `CN(C)CCCNC(=O)[C@@H]1c2ccccc2C(=O)N(CC23CC4CC(CC(C4)C2)C3)[C@H]1c1ccc(CO)cc1`, the z-score is -1.91. Consider `COc1cc2c(cc1OC)CN(C(=O)[C@H]1[C@@H]3C(=O)O[C@@H](c4ccccc4)[C@@H](c4ccccc4)N3[C@@H](c3ccc(OCCO)cc3)[C@]13C(=O)Nc1ccc(C#CCCO)cc13)CC2`, for which the z-score is 0.77. Same read-out and setting: for `COCCOC(=O)N1C(=O)[C@@]2(c3cc(C#CC4=CCCCC4)ccc31)[C@H](c1ccccc1OCCO)N1[C@H](c3ccccc3)[C@H](c3ccccc3)OC(=O)[C@H]1[C@@H]2C(=O)N1CCc2cc(OC)c(OC)cc2C1` the value was -2.05.

A further assay can be described thus: JC-1 mitochondrial signal, unstimulated HepG2 cells – cell-based, JC-1 fluorescence, 24 h, 100 nL compound, profiling panel (AID 1167). The conditions noted are these: HepG2 mitochondrial potential, higher = more signal.
Compound `C=CC[C@@]12N=C(c3ccc(OCCCO)cc3)O[C@@H]1c1ccccc1N(CCS(=O)(=O)c1ccccc1)C2=O` had a z-score of 0.381. On the same count and under the same terms, for `CN(C)CCCNC(=O)[C@@]1(C)c2ccccc2C(=O)N(Cc2cc(C(F)(F)F)cc(C(F)(F)F)c2)[C@H]1c1ccc(CO)cc1` the value was 1.31; for `CC(C)NC(=O)[C@@]1(C)c2ccccc2C(=O)N(C(C)C)[C@H]1c1ccc(CO)cc1`, 0.313; for `O=C(N1CCCCC1)[C@@]1(Cc2ccccc2)COC(c2ccc(OCCCO)cc2)=N1`, -2.33. In the case of `O=C1C[C@@](C(=O)NCC(F)(F)F)(c2ccc([N+](=O)[O-])cc2)[C@@H](c2ccc(CO)cc2)N1C1CCCCC1`, the z-score was determined as 0.0995. Same read-out and setting: for `O=C1c2ccccc2[C@](Cc2ccccc2I)(C(=O)NCc2ccccc2)[C@H](c2ccc(CO)cc2)N1C1CCCCC1` the value was 1.36; for `C=CC[C@@]1(C(=O)N2CCCCC2)N=C(c2ccc(OCCCO)cc2)O[C@@H]1c1ccccc1`, -0.381. On the same count and under the same terms, for `C=CCOC(=O)[C@@H]1[C@H]2C(=O)O[C@H](c3ccccc3)[C@H](c3ccccc3)N2[C@H](c2ccc(OCCOC(=O)[C@H]3C[C@H]4C(=O)N[C@@H](CCCC[N+](C)(C)C)C(=O)N4[C@H]3c3ccc(O)cc3)cc2)[C@@]12C(=O)Nc1ccc(I)cc12` the value was -2.03.

Take `C[C@H]1ON(c2ccc(C(=O)OC(C)(C)C)cc2)[C@@H](c2ccc(O)cc2)[C@@H]1C(=O)N1C(=O)OC[C@@H]1c1ccccc1`: the z-score is -2.36. Same read-out and setting: for `Cc1c(NC(=O)/C(C#N)=C/C=C/c2ccccc2[N+](=O)[O-])c(=O)n(-c2ccccc2)n1C` the value was -1.76; for `CC(C)(C)OC(=O)CC[C@]1(C(=O)NCCN2CCOCC2)N=C(c2ccc(OCCCO)cc2)O[C@H]1c1ccccc1N=[N+]=[N-]`, 1.27.

Compound `CCOC(=O)[C@H]1C/C=C/C[C@H](C(=O)OCC)C(=O)O[C@H]2[C@@H](OC)O[C@H](CO)[C@@H](OC(=O)Nc3ccc(OC)cc3)[C@@H]2OC1=O` returned a z-score of 1.89. Same read-out and setting: for `O=C1NC(=O)C2C1C=CC(C(O)c1c(F)cccc1Cl)N2Nc1ccccn1` (stereo not drawn) the value was -1.05; for `COc1ccc([Si](C)(C)[C@@H]2[C@@H](CCO)O[C@]3(C(=O)N(Cc4cccc(N5C(=O)c6ccccc6Oc6ccccc65)c4)c4ccccc43)[C@H]2C)cc1`, -0.192.

Take `Cc1ccc(S[C@]2(C(=O)NCc3ccccc3)CC(=O)N(C(C)C)[C@@H]2c2ccc(CO)cc2I)cc1`: the z-score was -0.0692. Still for that read-out and setting: for `CC(C)CCC[C@@H](C)[C@H]1CC[C@@]2(C)C3=C(CC[C@]12C)[C@@]1(C)CC[C@H](OC(=O)c2ccc(Br)cc2)C(C)(C)C1CC3` (stereo partly drawn) the value was 1.14; for `NC(=O)N1C(=O)C2C(C1=O)C1C=C(c3ccc(CO)cc3)C2C(C2CC2)N1Cc1sc2ccccc2c1Cl` (stereo not drawn), 0.159; for `C=CCN1C(=O)[C@@]2(O[C@@H](CCn3cc([C@H](O)c4ccccc4)nn3)[C@H]([Si](C)(C)c3ccc(OC)cc3)[C@H]2C)c2ccccc21`, 1.06.

For `CC1CC/C=C\[C@H]2OC34C=CCN(CCN5CCOCC5)C(=O)[C@H]3N(CCO)C(=O)[C@@H]4C2C(=O)O1` (stereo partly drawn), the z-score was -0.382. Still for that read-out and setting: for `C=CCOC(=O)[C@H]1[C@@H]2C(=O)O[C@@H](c3ccccc3)[C@@H](c3ccccc3)N2[C@@H](c2ccc(OCCOC(=O)[C@H]3C[C@H]4C(=O)N[C@@H](Cc5ccccc5)C(=O)N4[C@H]3c3ccc(O)cc3)cc2)[C@]12C(=O)Nc1ccc(I)cc12` the value was 0.408; for `COc1ccc(C#Cc2ccc3c(c2)[C@]2(C(=O)N3)[C@H](C(=O)N3CCc4cc(OC)c(OC)cc4C3)[C@H]3C(=O)O[C@H](c4ccccc4)[C@H](c4ccccc4)N3[C@@H]2c2ccc(O)cc2)cc1`, -1.43; for `O=C1O[C@@H](c2ccccc2)[C@@H](c2ccccc2)N2[C@@H](c3ccccc3OCCO)[C@]3(C(=O)Nc4ccccc43)[C@@H](C(=O)NC[C@H](O)c3ccccc3)[C@H]12`, -1.64. Same read-out and setting: for `C[C@]1(C(=O)NC2CC2)c2ccccc2C(=O)N(Cc2ccc(OC(F)(F)F)cc2)[C@H]1c1ccc(CO)cc1` the value was 2.32; for `NC(=O)NCC#Cc1ccc2c(c1)[C@]1(C(=O)N2)[C@H](C(=O)Nc2nc3ccccc3s2)[C@H]2C(=O)O[C@H](c3ccccc3)[C@H](c3ccccc3)N2[C@@H]1c1ccc(O)cc1`, -3.35; for `COc1ccc(CCNC(=O)[C@@]2(Sc3ccc(C)cc3)CC(=O)N(Cc3cc(C(F)(F)F)cc(C(F)(F)F)c3)[C@@H]2c2ccc(CO)cc2I)cc1`, -1.08. Still for that read-out and setting: for `CN(C)CCCNC(=O)[C@@H]1c2ccccc2C(=O)N(Cc2ccc(OC(F)(F)F)cc2)[C@H]1c1ccc(CO)cc1` the value was 3.72.

`COCCCNC(=O)[C@@]1(Sc2ccc(C)cc2)CC(=O)N(C2Cc3ccccc3C2)[C@@H]1c1ccc(CO)cc1I` showed a z-score of -0.188. On the same count and under the same terms, for `CCCCC(CC)C(O)C1C=CC2C(=O)N(c3ccccc3)C(=O)C2N1Nc1ccc([N+](=O)[O-])cc1` (stereo not drawn) the value was -1.74; for `CC(C)C(=C=CC[C@@H](O)c1ccccc1OCCO)C[C@@H](O)COCc1ccccc1`, 0.324.

`C[C@H]1C2=C3C(CC[C@H]4C(OCc5ccc(F)cc5C(F)(F)F)OC[C@](C)([C@@H]34)N(C(=O)OC(C)(C)C)C2)C2COC(=O)OCC21` (stereo partly drawn) showed a z-score of -0.255. Same read-out and setting: for `CCOC(=CC(=O)OC)CC(O)c1cccc(Cl)c1` (stereo not drawn) the value was 0.363; for `COc1cc(OC)c(C(O)C2C=CC3C(=O)N(c4ccccc4)C(=O)C3N2Nc2ccc(C#N)cc2)cc1Br` (stereo not drawn), -1.66; for `CN(C)CCCNC(=O)[C@@H]1c2ccccc2C(=O)N(CC23CC4CC(CC(C4)C2)C3)[C@H]1c1ccc(CO)cc1`, 1.44.

As to `COc1cc2c(cc1OC)CN(C(=O)[C@H]1[C@@H]3C(=O)O[C@@H](c4ccccc4)[C@@H](c4ccccc4)N3[C@@H](c3ccc(OCCO)cc3)[C@]13C(=O)Nc1ccc(C#CCCO)cc13)CC2`, the z-score was -1.21. Same read-out and setting: for `COCCOC(=O)N1C(=O)[C@@]2(c3cc(C#CC4=CCCCC4)ccc31)[C@H](c1ccccc1OCCO)N1[C@H](c3ccccc3)[C@H](c3ccccc3)OC(=O)[C@H]1[C@@H]2C(=O)N1CCc2cc(OC)c(OC)cc2C1` the value was 0.767.
